# High-throughput results: PubChem BioAssay, National Center for Advancing Translational Sciences (NCATS)
# Pf growth 48h = inhibits P. falciparum growth in the first generation, 48 h; P. falciparum luciferase growth in erythrocytes, 48 h; 310,000 tested, 5.9% active; Potency, µM (top dose mostly 28.7 µM), for inactives: at the top dose activity change, negative = inhibition, actives largely listed as inhibitors; also: potency is read from the fitted curve at half-maximal effect; % is scaled to controls: 0 for no effect and ±100 for the full control effect
#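 First compound was added to culture medium, then infected red cells at 0.1% parasitemia and 2% hematocrit (final). After incubation at 37 C under 5% CO2, luciferase detection reagent was dispensed and light output recorded.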
# Shiga inhibitor = Shiga toxin inhibition; inhibition, % at 38.7 µM; 290,000 tested, 9.2% active; Vero cells, Shiga toxin protein synthesis inhibition reporter; in the data active = inhibition mostly above about 28%, no sharp cut-off; inactive = mostly below about 43%; also: 0% is about no effect
# Cycloheximide cs = counter-screen for Shiga toxin inhibitors: cycloheximide protein synthesis inhibition; cell reporter, cycloheximide protein synthesis inhibition counterscreen; max response, %; 300,000 tested, 12% active; in the data active = max response mostly above about 13%, no sharp cut-off; inactive = mostly below about 14%; also: read at 38.3 µM for the half of the compounds with a filed dose; 0% is about no effect
# Pf growth 96h = inhibits malaria parasite growth, 96 h; 320,000 tested, 6.9% active; Potency, µM (titrated, usually from 28.7 µM), inactives show at the top dose activity change, negative = inhibition, usual class: inhibitors; P. falciparum luciferase reporter growth, 96 h; also: potency is read from the fitted curve at half-maximal effect; % is scaled to controls: 0 for no effect and ±100 for the full control effect
#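 Two-generation exposure (96 h) targets delayed-death phenotype. Reporter parasites carrying integrated firefly luciferase, in red cells at 2% hematocrit and 0.05% parasitemia final, kept at 37 C, 5% CO2; luminescence loss indicates inhibition.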
# An asterisk follows results filed as active; ? = inconclusive; . = no result shown. In the library only some 21% were active in any assay of this set; here they are far more common. Unless noted, calls follow the shape of the dose curve; as a rule, active = well fitted inhibition curve with a large enough effect; inconclusive = small, poorly fitted or top-dose-only effect, or another doubt; inactive = no such curve, though single readings can be large or run the other way.
SMILES,Pf growth 48h,Shiga inhibitor,Cycloheximide cs,Pf growth 96h
Cc1ccc(N2CC(C(=O)Nc3ccncc3)CC2=O)cc1 (stereo unspecified),-0.7%,-7.8,-1.9,.
CC(=O)c1ccc(N2CCN(C(=O)c3ccc4c(=O)n(-c5ccccc5)c(=O)[nH]c4c3)CC2)cc1,10.4µM*,11.2,-1.9,?
COc1cccc(N2CCN(C(=O)CCS(=O)(=O)c3ccc4c(c3)oc(=O)n4C)CC2)c1,?,5.0,-4.0,5.22µM*
CC(c1ccccc1)n1c(-c2cccs2)nc2c(c(=O)c3ccccc3n2C)c1=O (stereo unspecified),9.28µM*,-5.1,-4.7,-4.8%
COc1ccccc1NC(=O)Nc1ccc(-n2ccc(C(F)(F)F)n2)cc1,?,123.2*,42.3*,?
CCc1nnc(NC(=O)c2cccc(OC)c2)s1,224.1%,64.7*,42.5*,?
c1ccc(C(Cc2nc(-c3ccccn3)no2)c2ccccc2)cc1,?,94.3*,55.8*,?
CCOc1ccc(CCNC(=O)Cn2c(=O)oc3ccccc32)cc1OCC,8.28µM*,-5.3,4.8,.
Cc1ccc(-c2cn3nc(C)c(C)nc3n2)cc1,-1.7%,31.9*,23.8*,?
COC(=O)/C(C#N)=C/c1c(N2CCN(c3ccccc3)CC2)nc2c(C)cccn2c1=O,9.28µM*,-6.3,0.2,?
O=C(Nc1ccc(Cl)cc1)Nc1ccc(Cl)c(Cl)c1,2.33µM*,.,.,2.69µM*
O=C(COC(=O)CNC(=O)C1CCCCC1)Nc1ccccc1Cl,19.3%,.,.,-15.7%
CC(=O)Nc1ccc(C(=O)N/N=C/c2ccc(F)cc2)cc1,58.4%,-3.0,4.0,?
O=C(Nc1ccc(Br)cc1)c1ccc(F)c(S(=O)(=O)N2CCN(c3ccccn3)CC2)c1,?,8.3,6.9,-3.3%
CCOC(=O)c1sc(-c2ccccc2)cc1N,146.1%,115.7*,58.8*,.
CCOC(=O)N1CCC(Nc2c(Nc3ccc(F)cc3)c(=O)c2=O)CC1,10.4µM*,-5.6,1.1,?
CCOC(=O)c1cnc2oc3ccccc3n2c1=O,2.3%,.,57.6*,40.1%
Cc1cccc(C(=O)OC(C)CN2CCOCC2)c1 (stereo unspecified),5.6%,68.7,27.7*,9.28µM*
O=C(c1cccc(S(=O)(=O)Nc2ccc(F)cc2)c1)N1CCC1,?,.,.,-26.3%
CCOC(=O)c1sc2nccc(N(C)C)c2c1N=CNOC,.,-19.1,-4.5,-94.7%
COc1ccc(C(=O)NC(=S)N2CCN(c3ccccc3OC)CC2)cc1,?,-11.0,5.3,22.4%
Cc1ccc(NC(=O)CCCC2CCCCC2)c(O)c1,-3.6%,109.3*,34.3*,-70.4%
Cc1cc(OCC(O)CN(C)C(=O)C(C)Oc2ccccc2)ccc1Cl (stereo unspecified),6.4%,-6.9,-1.9,-10.2%
COc1ccccc1OCC(=O)Nc1cc(NC(=O)COc2ccccc2OC)cc(C(=O)O)c1,0.0%,-6.7,-1.2,?
N#Cc1ccc2nc3c(nc2c1)CCCC3,3.9%,3.2,0.4,?
SMILES,Pf growth 48h,Shiga inhibitor,Cycloheximide cs,Pf growth 96h
Cc1ccc(N2C(=O)c3ccc(C(=O)N4CCN(c5ccccc5F)CC4)cc3C2=O)cc1,5.1%,-11.2,-3.0,9.28µM*
CC(=O)N(C1=C(N)C(=O)c2ccccc2C1=O)c1ccccc1,?,1.7,-1.3,9.28µM*
O=C(NCCO)c1ccc2c3n(nc2c1)-c1ccccc1CO3,2.7%,44.0*,38.8*,238.0%
COC(=O)c1[nH]c2ccccc2c1NC(=O)C(C)N1CC(C)OC(C)C1 (stereo unspecified),-29.7%,-6.0,-0.9,?
O=C(/C=C/c1ccco1)NC(=S)Nc1nc(-c2ccc(Cl)cc2)cs1,21.8%,0.6,0.8,?
CCN(CC(=O)Nc1cccc(OC)c1)CC(=O)Nc1ccc(Br)c(C)c1,?,3.5,-2.5,-20.3%
COc1ccc(Br)cc1CN1CCCCCC1,?,-9.0,-1.8,20.7%
CN(C)CC/C=C1/c2ccccc2Sc2ccc(Cl)cc21,10.4µM*,1.6,-6.4,?
Cc1nc2c(C)cccc2c2c1CCS2,11.0%,-5.7,1.1,17.0%
COc1ccc(C(=O)Nc2nnc(S(=O)(=O)N3CCOCC3)s2)cc1,-10.8%,-5.2,-8.2,22.5%
O=S(=O)(c1ccc2c(c1)oc1ccccc12)N1CCOCC1,13.1µM*,-7.1,0.5,19.8%
Cc1cc(C(=O)Nc2sc3c(c2C#N)CCC(C)C3)no1 (stereo unspecified),82.0%,75.5*,35.7*,16.7%
O=C(/C=C/c1ccco1)Nc1ccccc1C(=O)Nc1cccc(C(=O)O)c1,64.6%,-7.5,-1.6,88.7%
CC(=O)Oc1ccc(C)cc1,-12.6%,.,.,-15.1%
N#CCN1CCN(CC(=O)c2ccc(Br)cc2)CC1,-19.2%,26.2,4.3,?
FC(F)C(F)(F)c1cc(-c2ccccc2)n[nH]1,51.0%,29.0,19.7*,40.3%
CN(C(=O)COC(=O)C1CCN(S(=O)(=O)c2ccc3c(c2)OCCO3)CC1)C1CCS(=O)(=O)C1 (stereo unspecified),2.1%,.,.,9.5%
CNc1c([N+](=O)[O-])cnn1-c1ccccc1F,50.9%,42.9,40.5*,21.3%
COCCN(C(=O)COC(=O)c1ccccc1Nc1ccccc1)c1c(N)n(Cc2ccccc2)c(=O)[nH]c1=O,?,.,.,9.28µM*
Cc1ccc(O)c(C(=O)c2cnc3c(c2)CN(CCC(C)C)C(=O)N3)c1,2.94µM*,-3.5,-2.2,5.22µM*
CC1=CC(C)(C)N2C(=O)C3(C(C#N)=C(N)OC4=C3C(=O)CC(C)(C)C4)c3cccc1c32 (stereo unspecified),.,0.6,0.7,19.6%
Cc1ccc(C(=O)NC2CCCc3ccccc32)cc1[N+](=O)[O-] (stereo unspecified),?,40.6,8.4,?
CC(=O)c1cccc(NC(=O)C2CC(=O)N(c3cccc(C)c3C)C2)c1 (stereo unspecified),1.47µM*,23.6,2.1,20.6%
CCOC(=O)CCCCC(=O)c1[nH]c(=O)[nH]c1CSc1nnc2c3ccccc3n(C(C)C)c2n1,?,-12.4,4.5,?
CCc1ccc(CCC(=O)Nc2ccccc2C(=O)O)o1,-15.3%,75.4*,40.1*,?
